In PubChem BioAssay AID793 (The Scripps Research Institute Molecular Screening Center, 2007) one finds inhibition data, which are given here for 93 compounds.

Hit rate of the full screen: of about 140,000 compounds, about 1,400 (1%) were called active. Only a selection was taken, and actives are over-represented in it overall. Unmarked numbers belong to inactive results. Rule as the data show it: active = inhibition above about 17%; inactive = the rest.

Neuropeptide Y receptor type 2 (Homo sapiens), sequence (P49146 whole entry, looked up): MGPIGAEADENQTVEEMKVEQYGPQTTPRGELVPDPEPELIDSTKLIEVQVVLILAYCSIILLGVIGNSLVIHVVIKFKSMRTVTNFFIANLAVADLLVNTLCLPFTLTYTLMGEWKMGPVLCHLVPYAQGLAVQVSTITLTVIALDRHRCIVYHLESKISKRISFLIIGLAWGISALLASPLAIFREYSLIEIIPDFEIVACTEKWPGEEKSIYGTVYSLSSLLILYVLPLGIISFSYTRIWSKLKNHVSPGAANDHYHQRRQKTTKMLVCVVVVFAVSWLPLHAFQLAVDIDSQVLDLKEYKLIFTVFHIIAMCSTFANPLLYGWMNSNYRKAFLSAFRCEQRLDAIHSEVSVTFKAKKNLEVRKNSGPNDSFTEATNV

This experiment has as its target Neuropeptide Y receptor type 2 (Homo sapiens) (UniProt P49146). Briefly: NPY-Y2 receptor antagonists, primary screen, cell-based (AID 793).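 Also: 0% = vehicle with agonist challenge and 100% = reference antagonist with challenge.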 The following applies: NPY-Y2 expressing cells, antagonist mode; at 2.7 µM; active compounds read high.
As a reminder, the inhibition is the relative decrease from the control value, in per cent. Consider `N#Cc1ccc(C(c2nnnn2CCc2ccccc2)N2CCCCCC2)cc1` (stereo not drawn), for which the inhibition is 17.9% (active).

Turning to `C/C(=N\NC(=O)CNC(=O)C(c1ccccc1)c1ccccc1)c1ccc(C)cc1`, the inhibition was 1.86%.

Turning to `C/C(Cc1ccccc1)=N\NC(=O)CNC(=O)c1cccc(Br)c1`, the inhibition was 2.91%.

Consider `CCC1S/C(=N/N=C/c2ccco2)NC1=O` (stereo not drawn), for which the inhibition was 2.82%.

As for `COc1cccc2c(O)cc(=O)n(C)c12`, the inhibition is 1.18%.

Take `COc1ccc(OCCCC(=O)NCCc2ccccc2)cc1`: the inhibition is 4.05%.

Take `COCCN1C(=O)N[C@@H](c2ccccc2)C(C(=O)OC)=C1C`: the inhibition was 1.37%.

For the compound `O=C(OC1CCOC1=O)c1cccc(S(=O)(=O)Nc2ccc(F)cc2)c1` (stereo not drawn), the inhibition is 2.56%.

As for `CC1CCCN(CCOCCOc2ccccc2-c2ccccc2)C1` (stereo not drawn), the inhibition is 10.5%.

As for `COc1ccc(Cl)cc1NC(=O)COC(=O)C(CC(C)C)N1C(=O)C2CC=CCC2C1=O` (stereo not drawn), the inhibition was 3.69%.

In the case of `O=C(/C=C/c1ccc(F)cc1)NC(=S)NNC(=O)c1cccnc1`, the inhibition was 2.46%.

Regarding `C/C(=C/C(=O)N1CCN(C)CC1)C(=O)O`, the inhibition is 1.55%.

Regarding `O=C1OC(/C=C/c2ccccc2)=NC/1=C/c1ccco1`, the inhibition is 0.56%.

Regarding `S=C(NCC1COc2ccccc2O1)Nc1ccc(Br)cc1` (stereo not drawn), the inhibition is 6.55%.

Regarding `O=C(NC1CCN(Cc2ccccc2)CC1)c1c(F)cccc1F`, the inhibition is 0.52%.

With `Cc1ccccc1NC(=O)c1ccc(COc2ccc3c(C)cc(=O)oc3c2)cc1`, the inhibition was 1.18%.

As for `C=CCOC(=O)C1=C(C)OC(N)=C(C#N)C1c1ccc(F)cc1` (stereo not drawn), the inhibition was 7.81%.

Consider `Cc1nc(Cl)c2oc3ccccc3c2n1`, for which the inhibition is 4.04%.

As for `CC1(C)C(C=C(Cl)Cl)C1C(=O)N(Cc1ccc(Cl)cc1)C1CCS(=O)(=O)C1` (stereo not drawn), the inhibition was 5.56%.

As to `COc1ccc(/C(N)=N/OC(=O)CCCc2ccccc2)cc1`, the inhibition is 22.3% (active).

On to `Cc1ccccc1OC(=O)Cn1c(C(F)(F)F)nc2ccccc21`, for which the inhibition was 20.2% (active).

Regarding `Nc1nonc1-c1nc2ccccc2n1CCC(=O)O`, the inhibition is 3.2%.

As for `CC1CCCCN1CC(=O)NCc1ccc2c(c1)OCO2` (stereo not drawn), the inhibition is 1.99%.

Turning to `Cc1ccc(N/N=C2\COC(C)(C)CC2=O)cc1`, the inhibition is 1.13%.

Regarding `COC(=O)Nc1sc2nc(C)cc(C)c2c1-n1cccc1`, the inhibition was 2.27%.

As to `CN(C)S(=O)(=O)c1cc(NC(=O)CN2C(=O)NC3(CCCc4ccccc43)C2=O)ccc1Cl` (stereo not drawn), the inhibition is -4.1%.

Take `O=C(CC1CCCCC1)Nc1c2c(nn1-c1ccc(F)cc1)CS(=O)(=O)C2`: the inhibition was 21.6% (active).

Take `COc1cc(/C=C/C(=O)O)cc(S(=O)(=O)Nc2ccccc2SC)c1OC`: the inhibition was 1.33%.

Take `Cc1nccn1CC(=O)N/N=C/c1ccc(O)c(O)c1`: the inhibition is 0.1%.

Take `Cc1ccc2c(c1)C(c1ccccc1)N(C(=O)c1ccc(S(=O)(=O)N3CCOCC3)cc1)CC(=O)N2` (stereo not drawn): the inhibition was 0.56%.

As to `Cc1ccc(N(NC(=O)C(C)(C)O)C(=O)c2ccccc2)cc1C`, the inhibition is 2.31%.

As for `CC1CCN(C(=O)c2ccc(S(=O)(=O)Cc3cc(F)ccc3F)c([N+](=O)[O-])c2)CC1`, the inhibition was -1.09%.

Turning to `COc1ccc(-c2nn(-c3ccccc3)cc2/C=N/Nc2ccccn2)cc1OC`, the inhibition is 9.59%.

As to `CC(=O)Nc1nonc1-c1nc2ccccc2n1Cc1ccccn1`, the inhibition was 0.29%.

As for `COc1ccccc1Oc1ccc(N/C=C2/CCCC2=O)cc1`, the inhibition was 2.93%.

In the case of `CCCCOc1ccc(C(=O)NN2CCN(C)CC2)cc1`, the inhibition is 0.95%.

As to `Cc1cccc(OCCNC(=O)CSc2ccc(C(F)(F)F)cc2[N+](=O)[O-])c1`, the inhibition was 12.7%.

For the compound `CC(Sc1nc2ccccc2c(=O)n1Cc1ccco1)C(=O)c1ccccc1` (stereo not drawn), the inhibition was 6.17%.

For the compound `Cc1cc(-c2n[nH]c(=S)n2-c2ccc(C)c(C)c2)no1`, the inhibition was 3.33%.

For `CCN1CCN(c2ccc([N+](=O)[O-])cc2C(=O)c2ccc(Cl)cc2)CC1`, the inhibition was 22.2% (active).

Take `N=c1c2c(-c3ccccc3)c(-c3ccccc3)oc2ncn1Cc1ccco1`: the inhibition was 20.1% (active).

As for `COc1cc(NC(=O)c2cc([N+](=O)[O-])ccc2Br)ccc1NC(=O)c1ccco1`, the inhibition is 31.7% (active).

As to `Cc1cnc(NC(=O)CSc2nnc(-c3ccc(Cl)cc3Cl)n2N)s1`, the inhibition is 0.61%.

Consider `Cc1ccc(CCC(=O)Nc2ncc(Cc3cc(Cl)ccc3Cl)s2)o1`, for which the inhibition is 24.4% (active).

Take `Cc1ccccc1OCC(=O)Nc1nc(C)c(C(=O)N(C)C)s1`: the inhibition is 5.58%.

Take `Cc1cc(C(=O)OCC(=O)N2c3ccccc3NC(=O)C2(C)C)c(C)n1-c1ccccc1`: the inhibition is 20.1% (active).

`O=C(Nc1nnc(C2COc3ccccc3O2)o1)c1ccc(F)cc1` (stereo not drawn): the inhibition is 7.93%.

As for `CCN1CCC2(CC1)N=C(c1ccc(F)cc1)C(=S)N2C(=O)c1ccc(C)cc1`, the inhibition is 1.56%.

`C=CCNC(=O)CCCOc1cccc(C)c1`: the inhibition is 1.38%.

On to `CCOC(=O)C(C)Sc1nc2ccccc2c(=O)n1CC1CCCCC1` (stereo not drawn), for which the inhibition was 18.5% (active).

On to `N#Cc1c(NC(=O)CCCN2C(=O)c3ccccc3C2=O)oc(-c2ccccc2)c1-c1ccccc1`, for which the inhibition was 20.4% (active).

Consider `Cc1cc(C)c2c(-n3cccc3)c(NC(=O)OCc3ccccc3)sc2n1`, for which the inhibition was 24.7% (active).

With `O=C(c1cncc(Br)c1)N1CCN(c2ccc([N+](=O)[O-])cc2)CC1`, the inhibition was 0.95%.

In the case of `NC(=O)CC[C@@H]1NC(=O)[C@H](CO)NC(=O)c2cc([N+](=O)[O-])cc(I)c2NCC[C@@H](C(N)=O)NC1=O`, the inhibition is 0.11%.

Consider `Cc1cccc2cc(CN(Cc3cccs3)C(c3nnnn3C3CCCC3)C(C)C)c(=O)[nH]c12` (stereo not drawn), for which the inhibition was 11%.

On to `Cc1ccc(NC(=O)CN2CCC3(O)CCCCC3C2c2ccc3c(c2)OCO3)c(C)c1` (stereo not drawn), for which the inhibition was 21.3% (active).

On to `COc1ccc(CCNC(=O)CSc2nc(-c3ccc(OC)c(OC)c3)ccc2C#N)cc1`, for which the inhibition is 4.73%.

Regarding `CCOC(=O)c1c(C)n(C)c2ccc(OC)c(NS(=O)(=O)CC)c12`, the inhibition was -1.01%.

For the compound `Nc1nc(SCc2ccc([N+](=O)[O-])cc2)c2ncn(C3OC(CO)C(O)C3O)c2n1` (stereo not drawn), the inhibition was 1.64%.

Regarding `COc1ccnc(Oc2ccccc2)n1`, the inhibition is 1.08%.

Turning to `COc1ccc(C(=O)Nc2c(Cl)cc(Cl)cc2C(=O)N2CCC(C)CC2)cc1`, the inhibition is 3.91%.

For the compound `Cc1[nH]c2ccccc2c1C(=O)COC(=O)c1c(-c2ccccc2)noc1C`, the inhibition is -0.4%.

As to `COc1ccc(C2CC(=O)Nc3sc(=N)c4c(N)c(C#N)c(N)nc4c32)cc1OC` (stereo not drawn), the inhibition was 86.1% (active).

As to `CN(C)CCNC(CC(=O)Nc1ccc(Cl)c(Cl)c1)C(=O)O` (stereo not drawn), the inhibition was 0.54%.

With `CCCCN(CC)C(=O)c1ccccc1Oc1ccccc1`, the inhibition is 9.08%.

`COCCNC(=O)C(c1ccc(C)o1)N(Cc1ccccc1)C(=O)Cn1nnc2ccccc21` (stereo not drawn): the inhibition was 2.71%.

In the case of `CN(C)CCCO/N=C(\c1ccccc1)c1ccncc1`, the inhibition is 0.64%.

`COc1cc(OC)c(NC(=O)c2ccc(Br)o2)cc1Cl`: the inhibition was -1.32%.

In the case of `O=C(Nc1nnc(CCc2ccccc2)s1)C1CCCO1` (stereo not drawn), the inhibition is 3.28%.

Take `COC(=O)c1cc2occc2n1Cc1nc(-c2ccccc2C)oc1C`: the inhibition was 11.1%.

On to `O=S(=O)(NCCSc1ccccn1)c1ccc(Cl)cc1`, for which the inhibition is 6%.

`Cc1nn(CC(=O)Nc2ccc(N(C)C)cc2)c(C)c1[N+](=O)[O-]`: the inhibition is -0.15%.

For the compound `O=C(NC(Nc1nc2ccc([N+](=O)[O-])cc2s1)(C(F)(F)F)C(F)(F)F)c1ccccc1`, the inhibition is 29.6% (active).

Take `CCCc1nc(SCC(=O)Nc2ccccc2OC)c2c(=O)n(C)c(=O)n(C)c2n1`: the inhibition is 21.6% (active).

As to `Cc1cc(Oc2ccc(Cl)cc2)nc(SCC(=O)c2ccccc2)n1`, the inhibition was 48.6% (active).

In the case of `COc1cccc(NC(=O)Cc2ccc(C)cc2)c1`, the inhibition was 3.66%.

In the case of `Cc1cccc(C(=O)Nc2ccccc2N2CCN(c3ccc(F)cc3)CC2)c1`, the inhibition is 8.99%.

For `COc1ccc(OC)c2c(N)c(C#N)c(C(F)(F)C(F)(F)F)nc12`, the inhibition is -1.33%.

`CCCCN(CC)C(=S)Nc1ccc2nc3n(c(=O)c2c1)CCCCC3`: the inhibition is 3.37%.

`Cc1ccc(S(=O)(=O)N(Cc2ccc(Cl)cc2)c2ccccc2C(=O)NCc2cccnc2)cc1`: the inhibition is 35% (active).

Turning to `CCc1nc(Nc2ccc3nccnc3c2)c2oc3ccccc3c2n1`, the inhibition is -2.05%.

Turning to `CCCC(=O)Nc1cccc(NC(=S)NC(=O)C(C)Oc2ccc(Cl)cc2Cl)c1` (stereo not drawn), the inhibition was 0.34%.

Regarding `Cc1ccc(C(CC(=O)O)Nc2nc(N3CCCCC3)nc(N3CCCCC3)n2)cc1` (stereo not drawn), the inhibition is 1.53%.

As for `COc1cc(Cl)c(C)cc1NC(=O)[C@@H]1CCCN1C(=O)c1cccs1`, the inhibition is 6.63%.

`Cc1ccc(S(=O)(=O)N2CCN(CC(=O)N/N=C/c3ccc(Br)s3)CC2)cc1`: the inhibition was -1.25%.

Take `CCCCOC(=O)Nc1sc2nc(C)cc(C)c2c1-n1cccc1`: the inhibition was 4.45%.

Turning to `CCCC(=O)C1CCN(Cc2ccccc2)CC1`, the inhibition was 0.89%.

As to `COc1ccc(/C=N/N=C/c2c[nH]c(=O)c(C#N)c2Nc2ccccc2)cc1`, the inhibition was 3.81%.

Consider `COc1ccc(/C=C(/CC(=O)Nc2ccc(C)cc2)c2nc3ccccc3s2)cc1`, for which the inhibition was 3.93%.

For the compound `Cc1ccccc1C(=O)NNC(=O)CN1C(=O)c2ccccc2C1=O`, the inhibition is 4.26%.

Consider `N=c1c2c(-c3ccccc3)c(-c3ccccc3)n(Cc3ccccc3)c2ncn1CCCO`, for which the inhibition is 72.4% (active).

Consider `CCCOc1ccc(C(=O)C(CCC(CNCC)C(=O)c2ccc(OCCC)cc2)CNCC)cc1` (stereo not drawn), for which the inhibition was 30.9% (active).

As to `COc1ccc(NC(=O)c2ccc(C#CC(C)(C)O)cc2)cc1`, the inhibition was -0.31%.
